Hits are enriched below; roughly 5.5% of the tested compounds scored in any of these assays.
Chronic BCR inh: qHTS Assay to Find Inhibitors of Chronic Active B-Cell Receptor Signaling | AID 493014, 2011 | Potency, µM (top dose mostly 46.1 µM), hits mostly inhibitors | ABC-DLBCL IkBa-CBG/CBR reporter, luminescence ratio, 4 h | 340,000 compounds, 0.05% hits; active = well fitted inhibition curve with a large enough effect in the signal ratio, with a control signal flat, not every such curve was filed as active; inconclusive = small, poorly fitted or top-dose-only effect, or effect the other way, or a change in a side signal; the % refers to the signal ratio
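TMD8 ABC-DLBCL cells carrying doxycycline-inducible green luciferase fused to IkappaBalpha plus unfused red luciferase were exposed to compounds (up to 46 uM) for 4 hrs at 37C. Activity came from the overlap-corrected green/red luminescence ratio.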
Mito fusion yeast: qHTS Assay for Small Molecule Inhibitors of Mitochondrial Division or Activators of Mitochondrial Fusion | S. cerevisiae fusion-defective mutant growth rescue, CellTiterGlo 48 h | Potency, µM (doses to about 46.1 µM), most hits filed as activators | 320,000 compounds, 0.23% hits; note: nearly all actives have a fitted effect of over 45% in size
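Yeast fusion mutant, YPEG (non-fermentable carbon), compound, 48 h at 37C non-permissive; CellTiterGlo added, 10 min RT, luminescence read. Rescued growth = division inhibition.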
Gal4-VP16 FLuc: VP16 counterscreen qHTS for inhibitors of ROR gamma transcriptional activity. 310,000 compounds, 3.5% hits. Potency, µM (titrated, usually from 53.6 µM), actives largely listed as inhibitors. Drosophila S2 Gal4-VP16 UAS-luciferase, luminescence, 20 h;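 note: Gal4-VP16 expression switched on by copper sulfate through the metallothionein promoter; nearly all actives have a fitted effect of over 50% in size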
a7 integrin act: qHTS for Activators of Integrin-Mediated Alleviation for Muscular Dystrophy; alpha7betagal myoblasts, beta-gal FDG fluorescence, 48 h; AID 624291, 2012; Potency, µM (top dose mostly 38.3 µM), usual class: activators; 350,000 compounds, 0.064% hits; note: nearly all actives have a fitted effect of over 60% in size
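alpha7betagal+/- myoblasts (passage 13, 250/well) treated 48 h at 37C with compounds at 1:260 dilution of DMSO stock. Lysed, then beta-galactosidase activity read as FDG fluorescence (ex 480/em 540) after 30 min, with pre-read for autofluorescence.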
uPA surface inh: qHTS for Inhibitors of Cell Surface uPA Generation; cell surface uPA generation assay, qHTS; Potency, µM (top dose mostly 38.3 µM), most hits filed as inhibitors; 330,000 compounds, 0.31% hits; AID 540303, 2011; active = well fitted inhibition curve with a large enough effect; inconclusive = small, poorly fitted or top-dose-only effect; inactive = no such curve, though single readings can be large or run the other way; tested in mouse RAW 264.7 cells; note: nearly all actives have a fitted effect of over 55% in size
RORg inh: qHTS for inhibitors of ROR gamma transcriptional activity | Potency, µM (titrated, usually from 53.6 µM), usual class: inhibitors | Drosophila S2 Gal4-RORgamma UAS-luciferase reporter, 20 h | 310,000 compounds, 5.4% hits | Nuclear receptor ROR-gamma (Mus musculus), P51450; note: nearly all actives have a fitted effect of over 60% in size
Target sequence (P51450 whole entry, looked up, the tested form may be a part): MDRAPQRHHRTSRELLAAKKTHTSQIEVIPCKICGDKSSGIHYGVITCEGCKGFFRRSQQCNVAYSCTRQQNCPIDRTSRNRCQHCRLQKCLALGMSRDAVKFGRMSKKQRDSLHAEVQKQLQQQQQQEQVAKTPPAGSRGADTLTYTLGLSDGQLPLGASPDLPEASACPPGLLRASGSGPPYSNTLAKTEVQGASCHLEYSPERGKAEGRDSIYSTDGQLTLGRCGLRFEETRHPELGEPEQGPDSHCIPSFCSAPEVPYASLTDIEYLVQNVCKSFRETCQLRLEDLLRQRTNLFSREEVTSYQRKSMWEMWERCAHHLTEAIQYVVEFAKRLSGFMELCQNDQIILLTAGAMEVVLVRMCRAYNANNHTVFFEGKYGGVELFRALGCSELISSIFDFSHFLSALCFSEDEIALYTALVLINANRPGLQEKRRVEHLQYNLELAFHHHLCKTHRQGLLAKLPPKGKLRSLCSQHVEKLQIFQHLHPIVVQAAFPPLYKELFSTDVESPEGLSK
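Stably transfected Drosophila Schneider cells are the test system, with ROR gamma fused to Gal4 and luciferase under UAS control; luminescence is read after 20 hr of 700 uM copper sulfate induction at ambient temperature.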
A number is an active result; [ ] = remark or other dose. Unless noted, calls come from the whole dose curve; as a rule, active = well fitted curve in the direction sought with a large enough effect; inconclusive = small, poorly fitted or top-dose-only effect, or another doubt; inactive = no such curve, though single readings can be large; an effect the other way counts as inactive or inconclusive.

How did Cc1ccc(N(C(=O)c2snc(C(N)=O)c2N)C(CC(C)C)C(=O)NC2CCCC2)cc1 (stereo unspecified) do in these assays?
Chronic BCR inh: inactive; Mito fusion yeast: inactive; Gal4-VP16 FLuc: inactive; a7 integrin act: inactive; uPA surface inh: inactive; RORg inh: inactive

Results for Cc1ccc(N(C)S(=O)(=O)c2cccc(C(=O)Nc3nc4ccccc4[nH]3)c2)cc1 ?
Chronic BCR inh: inconclusive; Mito fusion yeast: 20µM; Gal4-VP16 FLuc: 1.12µM; a7 integrin act: inactive; uPA surface inh: inconclusive; RORg inh: 1.26µM

Results for O=C(Cc1ccccc1)NNc1c2ccccc2nc2ccccc12 ?
Chronic BCR inh: inactive; Mito fusion yeast: inactive; Gal4-VP16 FLuc: inconclusive; a7 integrin act: inactive; uPA surface inh: inactive; RORg inh: inconclusive

Results for Oc1ccc(Br)cc1-c1cc(-c2ccccc2)n[nH]1 ?
Chronic BCR inh: inactive; Mito fusion yeast: inactive; Gal4-VP16 FLuc: inconclusive; a7 integrin act: inactive; uPA surface inh: inactive; RORg inh: 1.3µM

Results for CN(C)CCNc1ncnc2c1sc1nc(N3CCCC3)c3c(c12)CC(C)(C)OC3 ?
Chronic BCR inh: inactive; Mito fusion yeast: inactive; Gal4-VP16 FLuc: inactive; a7 integrin act: inactive; uPA surface inh: inactive; RORg inh: inactive

What do the screens show for `O=C(Cc1ccccc1)Nc1ccccc1N1CCOCC1`?
Chronic BCR inh: inactive; Mito fusion yeast: inactive; Gal4-VP16 FLuc: inactive; a7 integrin act: inactive; uPA surface inh: inactive; RORg inh: inactive

How did CC(C)Oc1ccc(C(=O)/C(=C\c2cccs2)c2nc3ccccc3o2)cc1 do in these assays?
Chronic BCR inh: inactive; Mito fusion yeast: 10µM; Gal4-VP16 FLuc: inactive; a7 integrin act: inactive; uPA surface inh: inactive; RORg inh: inactive

Results for CC1CCC/C(=N\NC(=S)Nc2ccccc2)C1 (stereo unspecified) ?
Chronic BCR inh: inactive; Mito fusion yeast: inactive; Gal4-VP16 FLuc: inconclusive; a7 integrin act: inactive; uPA surface inh: inactive; RORg inh: 7.94µM

Results for Cc1ccc(S(=O)(=O)Nc2cccc(C(=O)NCc3cccnc3)c2)cc1F ?
Chronic BCR inh: inactive; Mito fusion yeast: inactive; a7 integrin act: inactive; uPA surface inh: 3.16µM

What do the screens show for `CC1CCCC(C)N1C(=O)CSc1nnc(C2CCCCC2)o1` (stereo unspecified)?
Chronic BCR inh: inconclusive; Mito fusion yeast: 6.31µM; Gal4-VP16 FLuc: inactive; a7 integrin act: inactive; uPA surface inh: inactive; RORg inh: inconclusive

How did Cc1[nH]c2ccccc2c1/C=C/C(=O)c1ccncc1 do in these assays?
Chronic BCR inh: inconclusive; Mito fusion yeast: inactive; Gal4-VP16 FLuc: inactive; a7 integrin act: inactive; uPA surface inh: inactive; RORg inh: inactive

How did COC(=O)CC1C(C)(C)C2(O)OC34CC2C(=O)[C@@]1(C)C3CC[C@]1(C)C4=CC(=O)OC1c1ccoc1 (stereo partly specified) do in these assays?
Gal4-VP16 FLuc: inactive; RORg inh: inactive

What do the screens show for `Cc1ccc2c(c1)c1n[nH]c(=S)nc1n2CCc1ccccc1`?
Chronic BCR inh: inactive; Mito fusion yeast: inactive; Gal4-VP16 FLuc: inconclusive; a7 integrin act: inactive; uPA surface inh: inactive; RORg inh: 4µM

Results for CCOc1ccccc1N1C(=O)CC(Sc2n[nH]c(-c3ccccc3)n2)C1=O (stereo unspecified) ?
Chronic BCR inh: inconclusive; Mito fusion yeast: inactive; Gal4-VP16 FLuc: inactive; a7 integrin act: inactive; uPA surface inh: inactive; RORg inh: 3.5µM

What do the screens show for `Cc1cc(C)n(-c2nc(NCCCN(C)C)c3c4c(sc3n2)COC(C)(C)C4)n1`?
Chronic BCR inh: inconclusive; Mito fusion yeast: inactive; Gal4-VP16 FLuc: inactive; a7 integrin act: inactive; uPA surface inh: inactive; RORg inh: inconclusive

Results for COc1ccc(N=C(NN)c2ccc3ccccc3n2)cc1 ?
Chronic BCR inh: inconclusive; Mito fusion yeast: inactive; Gal4-VP16 FLuc: inconclusive; a7 integrin act: inactive; uPA surface inh: inactive; RORg inh: 10µM

Results for CC(C)=CCOc1ccc(/C=C/C(=O)c2ccc(OCC=C(C)C)cc2OCC(=O)O)cc1 ?
Gal4-VP16 FLuc: inactive; RORg inh: inconclusive

Results for CCCC[C@@H](CN[C@H](C)CNC)NCC1CCC(C(C)(C)C)CC1 (stereo partly specified) ?
Chronic BCR inh: inconclusive; Mito fusion yeast: inactive; Gal4-VP16 FLuc: inactive; a7 integrin act: inactive; uPA surface inh: inconclusive; RORg inh: 11µM

Results for Cc1cc(/C=N/NC(=O)c2ccccc2F)c(C)n1-c1ccccc1 ?
Chronic BCR inh: inconclusive; Mito fusion yeast: inactive; Gal4-VP16 FLuc: inconclusive; a7 integrin act: inconclusive; uPA surface inh: inconclusive; RORg inh: 13µM

What do the screens show for `C[C@@H]1C=CCC(=O)OC[C@H](C)C(=O)OC[C@H]2O[C@H]1C=C[C@@H]2O`?
Gal4-VP16 FLuc: inactive[10 µM]; RORg inh: inactive[10 µM]

Results for COc1cc(/C=C/C(=O)c2cccs2)cc(OC)c1OC ?
Gal4-VP16 FLuc: inconclusive; RORg inh: 7.9µM

What do the screens show for `O=C(NC1CC(=O)N(c2ccc3c(c2)OCCO3)C1)c1c(F)cccc1Cl` (stereo unspecified)?
Chronic BCR inh: inactive

How did c1ccc(-c2cc(NCCN3CCCCC3)c3ccccc3n2)cc1 do in these assays?
Chronic BCR inh: inconclusive; Mito fusion yeast: inactive; Gal4-VP16 FLuc: inactive; a7 integrin act: inactive; uPA surface inh: inactive; RORg inh: inactive

Results for COc1ccc(C(=O)NCc2nnc(SCC(=O)Nc3nc4ccccc4s3)o2)cc1OC ?
Chronic BCR inh: inactive; Mito fusion yeast: inactive; Gal4-VP16 FLuc: 8.91µM; a7 integrin act: inactive; uPA surface inh: inactive; RORg inh: 11.2µM

What do the screens show for `CC1CCCCC1NC(=O)C1CCC(CNS(=O)(=O)c2ccccc2)CC1` (stereo unspecified)?
Chronic BCR inh: inactive; Mito fusion yeast: inactive; Gal4-VP16 FLuc: inactive; a7 integrin act: inactive; uPA surface inh: inactive; RORg inh: inactive

Results for Cc1ccc(CNC(=O)c2ccc(N3CCC4(CC3)CC(c3ccccc3)=NO4)c(N)c2)cc1 ?
Chronic BCR inh: inactive; Mito fusion yeast: inactive; Gal4-VP16 FLuc: inconclusive; a7 integrin act: inactive; uPA surface inh: inactive; RORg inh: inactive

How did C=CCN1C(=O)C(CC(=O)O)S/C1=N/N=C/c1ccc(N(CC)CC)cc1 (stereo unspecified) do in these assays?
Chronic BCR inh: inconclusive; Mito fusion yeast: inactive; a7 integrin act: inactive; uPA surface inh: inactive
